Source: PubChem BioAssay AID1159580 (chemical genetic matrix, 2015)
Among all 5,500 compounds or so, about 2,000 (36%) were called active. Not shown: some 18% with an inconclusive outcome. No stated cut-off is given here; in the data, active means normalized growth mostly below about 0.91 (no sharp cut-off); inconclusive means no clear call, values can overlap the other calls; inactive means mostly above about 0.92. This is one part of the list.

Assay: chemical genetic growth profiling, strain panel (AID 1159580);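 further: tested at 20 µM; growth read once vehicle control cultures reached saturation at 30 °C; 1 = growth at the plate median or of vehicle wells; lower values mean less growth of the strain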
Details: growth OD

Measured: normalized growth

NCC(O)CC(=O)O (centres undefined)
inactive: S. cerevisiae deletion strains, locus YKL009W, strain mrt4, active compounds read low 0.991 | S. cerevisiae deletion strains, locus YKL068W, active compounds read low 0.999 | S. cerevisiae deletion strains, locus YKL085W, strain MDH1 (second series), active compounds read low 1 | S. cerevisiae deletion strains, locus YKL085W, strain MDH1, active compounds read low 1 | S. cerevisiae deletion strains, locus YKL160W, strain elf1, active compounds read low 1.02 | S. cerevisiae deletion strains, locus YKL190W, strain CNB1, active compounds read low 1.02 | S. cerevisiae deletion strains, locus YKR001C, strain vps1, active compounds read low 1 | S. cerevisiae deletion strains, locus YKR026C, strain gcn3, active compounds read low 0.959 | S. cerevisiae deletion strains, locus YKR091W, strain srl3, active compounds read low 0.974 | S. cerevisiae deletion strains, locus YLL001W, strain dnm1, active compounds read low 0.987 | S. cerevisiae deletion strains, locus YLL026W, active compounds read low 0.996 | S. cerevisiae deletion strains, locus YLL041C, strain sdh2, active compounds read low 1 | S. cerevisiae deletion strains, locus YLR027C, strain aat2, active compounds read low 0.97 | S. cerevisiae deletion strains, locus YLR039C, strain RIC1, active compounds read low 1.04 | S. cerevisiae deletion strains, locus YLR058C, strain SHM2, active compounds read low 1.02 | S. cerevisiae deletion strains, locus YLR102C, strain apc9, active compounds read low 1 | S. cerevisiae deletion strains, locus YLR113W, strain HOG1, active compounds read low 0.976 | S. cerevisiae deletion strains, locus YLR221C, strain rsa3, active compounds read low 1.01 | S. cerevisiae deletion strains, locus YLR258W, strain gsy2, active compounds read low 1 | S. cerevisiae deletion strains, locus YLR262C, strain YPT6 (second series), active compounds read low 1 | S. cerevisiae deletion strains, locus YLR262C, strain YPT6, active compounds read low 1.03 | S. cerevisiae deletion strains, locus YLR268W, strain sec22, active compounds read low 0.998 | S. cerevisiae deletion strains, locus YLR320W, strain mms22, active compounds read low 1 | S. cerevisiae deletion strains, locus YLR330W, strain CHS5, active compounds read low 1.01 | S. cerevisiae deletion strains, locus YLR342W, strain FKS1 (second series), active compounds read low 1.02 | S. cerevisiae deletion strains, locus YLR342W, strain FKS1, active compounds read low 0.968 | S. cerevisiae deletion strains, locus YLR357W, strain rsc2, active compounds read low 0.972 | S. cerevisiae deletion strains, locus YLR370C, strain arc18, active compounds read low 0.973 | S. cerevisiae deletion strains, locus YLR371W, strain rom2, active compounds read low 1 | S. cerevisiae deletion strains, locus YLR384C, strain iki3, active compounds read low 0.979 | S. cerevisiae deletion strains, locus YLR418C, strain cdc73, active compounds read low 0.988 | S. cerevisiae deletion strains, locus YML016C, strain PPZ1, active compounds read low 1.01 | S. cerevisiae deletion strains, locus YML032C, strain rad52, active compounds read low 1.01 | S. cerevisiae deletion strains, locus YML120C, strain ndi1, active compounds read low 0.994 | S. cerevisiae deletion strains, locus YML124C, strain tub3, active compounds read low 1 | S. cerevisiae deletion strains, locus YMR058W, strain fet3, active compounds read low 0.972 | S. cerevisiae deletion strains, locus YMR078C, strain ctf18, active compounds read low 1 | S. cerevisiae deletion strains, locus YMR125W, strain sto1, active compounds read low 0.958 | S. cerevisiae deletion strains, locus YMR129W, active compounds read low 0.978 | S. cerevisiae deletion strains, locus YMR205C, strain PFK2, active compounds read low 0.965 | S. cerevisiae deletion strains, locus YMR223W, strain ubp8, active compounds read low 1 | S. cerevisiae deletion strains, locus YMR231W, strain pep5, active compounds read low 0.968 | S. cerevisiae deletion strains, locus YMR263W, strain SAP30, active compounds read low 1.01 | S. cerevisiae deletion strains, locus YMR307W, strain GAS1, active compounds read low 0.988 | S. cerevisiae deletion strains, locus YNL067W, strain RPL9B, active compounds read low 1.01 | S. cerevisiae deletion strains, locus YNL071W, strain lat1, active compounds read low 0.981 | S. cerevisiae deletion strains, locus YNL128W, strain TEP1, active compounds read low 1.02 | S. cerevisiae deletion strains, locus YNL183C, strain NPR1, active compounds read low 0.931 | S. cerevisiae deletion strains, locus YNL209W, strain ssb2, active compounds read low 0.985 | S. cerevisiae deletion strains, locus YNL233W, strain BNI4, active compounds read low 1.04 | S. cerevisiae deletion strains, locus YNL248C, strain rpa49, active compounds read low 1.02 | S. cerevisiae deletion strains, locus YNL250W, strain rad50, active compounds read low 0.99 | S. cerevisiae deletion strains, locus YNL271C, strain bni1, active compounds read low 0.992 | S. cerevisiae deletion strains, locus YNL298W, strain CLA4, active compounds read low 0.992 | S. cerevisiae deletion strains, locus YNL307C, strain MCK1, active compounds read low 1.01 | S. cerevisiae deletion strains, locus YNL322C, strain KRE1 (second series), active compounds read low 0.958 | S. cerevisiae deletion strains, locus YNL322C, strain KRE1, active compounds read low 1.02 | S. cerevisiae deletion strains, locus YNR049C, strain mso1, active compounds read low 0.983 | S. cerevisiae deletion strains, locus YNR052C, strain pop2, active compounds read low 1 | S. cerevisiae deletion strains, locus YOL006C, strain TOP1, active compounds read low 0.988 | S. cerevisiae deletion strains, locus YOL012C, strain htz1 0.788 | S. cerevisiae deletion strains, locus YOL147C, strain pex11, active compounds read low 1 | S. cerevisiae deletion strains, locus YOR001W, strain rrp6, active compounds read low 1.02 | S. cerevisiae deletion strains, locus YOR061W, strain CKA2, active compounds read low 1.01 | S. cerevisiae deletion strains, locus YOR069W, strain VPS5, active compounds read low 1.01 | S. cerevisiae deletion strains, locus YOR070C, strain gyp1, active compounds read low 0.991 | S. cerevisiae deletion strains, locus YOR080W, strain dia2, active compounds read low 0.979 | S. cerevisiae deletion strains, locus YOR083W, strain WHI5, active compounds read low 1.03 | S. cerevisiae deletion strains, locus YOR106W, strain vam3, active compounds read low 0.978 | S. cerevisiae deletion strains, locus YOR136W, strain idh2, active compounds read low 1 | S. cerevisiae deletion strains, locus YOR144C, strain elg1, active compounds read low 0.999 | S. cerevisiae deletion strains, locus YOR184W, strain ser1, active compounds read low 1 | S. cerevisiae deletion strains, locus YOR231W, strain MKK1, active compounds read low 1.02 | S. cerevisiae deletion strains, locus YOR265W, strain rbl2, active compounds read low 0.989 | S. cerevisiae deletion strains, locus YOR270C, strain vph1, active compounds read low 0.987 | S. cerevisiae deletion strains, locus YOR290C, strain snf2, active compounds read low 0.938 | S. cerevisiae deletion strains, locus YOR316C, strain cot1, active compounds read low 1.01 | S. cerevisiae deletion strains, locus YPL051W, strain arl3, active compounds read low 1.02 | S. cerevisiae deletion strains, locus YPL078C, strain atp4, active compounds read low 0.998 | S. cerevisiae deletion strains, locus YPL106C, strain sse1, active compounds read low 0.985 | S. cerevisiae deletion strains, locus YPL240C, strain hsp82, active compounds read low 1 | S. cerevisiae deletion strains, locus YPL241C, strain CIN2, active compounds read low 1.01 | S. cerevisiae deletion strains, locus YPL256C, strain CLN2, active compounds read low 1.01 | S. cerevisiae deletion strains, locus YPR119W, strain clb2, active compounds read low 0.996 | S. cerevisiae deletion strains, locus YPR141C, strain kar3, active compounds read low 0.994 | S. cerevisiae deletion strains, locus YPR163C, strain tif3, active compounds read low 0.993 | S. cerevisiae deletion strains, locus YPR167C, strain met16, active compounds read low 0.995 | S. cerevisiae deletion strains, strain wtn01, active compounds read low 0.99 | S. cerevisiae strains, strain wild type, active compounds read low 1.02
